What all share (type): functional
Experiment [1] deals with Solute carrier family 2, facilitated glucose transporter member 1 (Homo sapiens) (UniProt P11166). Nature of the experiment: ST_JUDE_LEISH: Cytotoxicity at 2uM final concentration against transgenic Leishmania Mexicana promastigotes LmGLUT1 that are glucose transport deficient and complemented with the human glucose transporter GLUT1. Activity is measured by DNA content using SYBR green in vitro.

Experiment [2] has as its target Hexose transporter 1 (Plasmodium falciparum) (UniProt O97467). Nature of the experiment: ST_JUDE_LEISH: Cytotoxicity at 2uM final concentration against transgenic Leishmania Mexicana promastigotes LmPfHT that are glucose transport deficient and complemented with the Plasmodium falciparum hexose transporter. Activity is measured by DNA content using SYBR green in vitro.

Experiment [3] has as its target Glucose transporter (Leishmania mexicana) (UniProt O61059). Nature of the experiment: ST_JUDE_LEISH: Cytotoxicity at 2uM final concentration against transgenic Leishmania Mexicana promastigotes LmGT2 that are glucose transport deficient and complemented with the L. Mexicana glucose transporter 2. Activity is measured by DNA content using SYBR green in vitro.

Each structure is given as a SMILES string.

Sequence of Solute carrier family 2, facilitated glucose transporter member 1 (Homo sapiens) (P11166 whole entry): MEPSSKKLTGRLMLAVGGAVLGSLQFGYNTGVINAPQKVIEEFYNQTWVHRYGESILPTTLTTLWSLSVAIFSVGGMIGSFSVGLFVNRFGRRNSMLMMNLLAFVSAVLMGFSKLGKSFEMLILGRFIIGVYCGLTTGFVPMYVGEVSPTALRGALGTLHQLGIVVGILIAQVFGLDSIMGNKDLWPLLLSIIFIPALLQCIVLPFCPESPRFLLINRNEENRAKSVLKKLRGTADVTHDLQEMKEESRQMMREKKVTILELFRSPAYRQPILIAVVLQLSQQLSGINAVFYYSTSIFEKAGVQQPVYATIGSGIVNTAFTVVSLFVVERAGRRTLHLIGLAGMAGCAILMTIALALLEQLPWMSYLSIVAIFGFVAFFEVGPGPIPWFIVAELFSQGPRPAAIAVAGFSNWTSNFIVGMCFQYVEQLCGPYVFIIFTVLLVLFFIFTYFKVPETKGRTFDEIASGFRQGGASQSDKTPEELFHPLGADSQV

As usually defined, the inhibition is the change of the read-out against control, counted positive when it falls. Regarding `COCC(=O)Nc1nc2ccccc2[nH]1`, the inhibition was determined as 2.56% in experiment [1], 2.67% in experiment [2] and 2.36% in experiment [3].
The corresponding values for `O=C(NCCCCCN1CCC(c2c[nH]c3ccccc23)CC1)c1ccc(-c2cccnc2)cc1` are 1.86%, 0.85% and 1.15%.
Regarding `COc1ccc(C=Cc2cc(=N)c3ccccc3[nH]2)cc1Br`, the inhibition in experiment [1] is 1.57%; in experiment [2], 2.29%; in experiment [3], 1.29%.
Consider `O=C(N[C@@H](Cc1ccccc1)C(=O)NC1CCCCC1)c1ccc(O)c(-c2ccc(Cl)c(Cl)c2)c1`, for which the inhibition in experiment [1] was -0.99%; in experiment [2], 0.22%; in experiment [3] it was -0.73%.
On to `NC[C@H](CC1CCCCC1)NC(=O)c1ccc(-c2ccnc3[nH]ccc23)s1`, for which the figures for the inhibition in experiment [1], in experiment [2] and in experiment [3] were 7.16%, 3.21% and 2.91%, respectively.
With `Cc1cccc2nc(-c3ccc(-c4cccc(CNC(C)C)c4)s3)[nH]c12`, the inhibition in experiment [1] stood at 2.58%; in experiment [2], 1.37%; in experiment [3], 3.77%.
For `CS(=O)(=O)CCNCc1nc(-c2ccc3ncnc(Nc4ccc(OCc5cccc(F)c5)c(Cl)c4)c3c2)cs1`, in that order: 3.7%, 2.03% and -1.62%.
On to `COc1ccc2ncc(F)c(CCN3CCC(CNC(=O)C(=O)c4c[nH]c5ccccc45)CC3)c2n1`, for which the inhibition in experiment [1] amounted to 6.8%; in experiment [2], 7.49%; in experiment [3] it was 1.37%.
For `O=C(Nc1ccc(Cl)c(-c2nc3ccccc3[nH]2)c1)c1ccc(-c2ccc(Cl)cc2)o1`, in that order: 2.63%, 4.17% and 1.89%.
Consider `N#Cc1ccc(OCCN(Cc2ccccc2C(F)(F)F)c2ccc(C#N)c(C(F)(F)F)c2)cc1`, for which the inhibition in experiment [1] stood at 10.1%; in experiment [2], 9.42%; in experiment [3], 8.53%.
Turning to `CCC(C)C#Cc1c(C)nc(N)nc1N` (configuration not stated), the inhibition was found to be 0.18% in experiment [1], 0.61% in experiment [2] and 0.17% in experiment [3].
Regarding `Cc1cc(CNCCCCCCNCc2ccc(Cl)cc2)ccc1O`, the inhibition in experiment [1] turned out to be 9.89%; in experiment [2], 7.77%; in experiment [3] it was 9.18%.
Take `CCCC(C)Nc1nc(C)cc(N[C@@H](Cc2ccccc2)C(=O)NCc2cccc(F)c2)n1` (some centres not stated): the results for the inhibition in experiment [1], in experiment [2] and in experiment [3] were 4.14%, 4.96% and 2.68%, respectively.
As to `CCCCCCCC(=O)N[C@@H](Cc1ccccc1)C(=O)N[C@H](C(=O)O)C(C)C`, the inhibition in experiment [1] stood at 2.54%; in experiment [2], 1.23%; in experiment [3] it was 2.59%.
As for `COc1c(C2CCN(CCCCNC(=O)c3ccc(-c4ccc(C#N)cc4)cc3)CC2)cc(Cl)c2c1CCCC2`, the inhibition in experiment [1] was determined as 1.68%; in experiment [2], 2.86%; in experiment [3] it was 0.77%.
On to `CS(=O)(=O)CCNCc1ccc(-c2ccc3c(Nc4ccc(Oc5ccccn5)cc4)ccnc3c2)o1`, for which the inhibition was 1.24% in experiment [1], -0.28% in experiment [2] and 2.55% in experiment [3].
Consider `CNC(=O)c1cc(S(=O)(=O)N2CCN(c3ccccn3)CC2)cs1`, for which the results for the inhibition in experiment [1], in experiment [2] and in experiment [3] were 0.24%, 0.78% and -2.48%, respectively.
Take `CCCCCN1C(=O)C(c2ccccc2)(c2ccccc2)N=C1N`: the inhibition was found to be 4.32% in experiment [1], 2.96% in experiment [2] and 4.92% in experiment [3].
On to `CC(=O)N[C@H](C(=O)Nc1cccc(-c2ccc(-c3nc4cccc(C)c4[nH]3)s2)c1)C(C)C`, for which the inhibition was found to be 3.65% in experiment [1], 2.85% in experiment [2] and 2.08% in experiment [3].
Turning to `COc1ccc(CNc2nccc3ccc(-c4ccc(N)nc4)cc23)cc1`, the inhibition in experiment [1] is -2.02%; in experiment [2], -0.06%; in experiment [3], -0.73%.
As to `Cc1ncc([N+](=O)[O-])n1CCOC(=O)NC(NCC1COc2ccccc2O1)C(Cl)(Cl)Cl` (configuration not stated), the figures for the inhibition in experiment [1], in experiment [2] and in experiment [3] were 2.63%, 2.63% and 2.19%, respectively.
With `CC(C)(C)c1ccc(-c2cc(C(=O)N[C@@H](CO)C(=O)O)on2)cc1.CC(C)(C)c1ccc(-c2nocc2C(=O)N[C@@H](CO)C(=O)O)cc1`, the values for the inhibition in experiment [1], in experiment [2] and in experiment [3] were 4.07%, 3.4% and 6.48%, respectively.
For `CCCCc1cc(Cc2cnc(N)nc2N)cc(OC)c1OC`, the inhibition came out at 3.17% in experiment [1], 2.41% in experiment [2] and 0.98% in experiment [3].
For the compound `CCCC(=O)NC(NC(=S)Nc1ccc([N+](=O)[O-])cc1)C(Cl)(Cl)Cl` (configuration not stated), the inhibition in experiment [1] is -1.2%; in experiment [2], -0.54%; in experiment [3], -0.01%.
As for `O=C(/C=C/c1ccc(C(F)(F)F)cc1)NCCCCCN1CCC(c2c[nH]c3ccccc23)CC1`, the figures for the inhibition in experiment [1], in experiment [2] and in experiment [3] were -1.24%, -1.37% and 0%, respectively.
As for `Cn1c(NC(=O)c2ccc(CNC(=O)c3ccc(O)c(-c4ccc(Cl)c(Cl)c4)c3)cc2)nc2ccccc21`, the inhibition in experiment [1] turned out to be 4.29%; in experiment [2] it was 3.37%; in experiment [3], 3.29%.
In the case of `Cc1nnsc1C(=O)Nc1cccc(-c2ccc(-c3nc4cc(F)ccc4[nH]3)cc2)c1`, the values for the inhibition in experiment [1], in experiment [2] and in experiment [3] were 3.93%, 3.3% and 4.66%, respectively.
Regarding `Clc1ccc2c(NN=Cc3ccccc3)ccnc2c1`, the values for the inhibition in experiment [1], in experiment [2] and in experiment [3] were 7.48%, 6.89% and 7.07%, respectively.
As for `Oc1ccc(Br)cc1C(O)CNCc1ccccc1OCc1ccccc1` (configuration not stated), the values for the inhibition in experiment [1], in experiment [2] and in experiment [3] were 2.85%, 3.54% and 2.87%, respectively.
On to `O=C(C=Cc1ccc(Cl)c(Cl)c1)NCCCCCN1CCC(CCCNC(=O)/C=C/c2ccccc2)CC1`, for which the inhibition in experiment [1] was determined as 3.12%; in experiment [2], 2.68%; in experiment [3], 1.62%.
For `NC(=O)c1cnc2cc(-c3ccoc3)ccc2c1Nc1ccc(NC(=O)Nc2ccccc2Cl)cc1`, in that order: 2.28%, 0.16% and -3.01%.
On to `Cc1nc2nc(N)nc(N)c2c(C)c1Cc1ccccc1Cl`, for which the inhibition was found to be 9.22% in experiment [1], 12.6% in experiment [2] and 7.89% in experiment [3].
As for `CN1C(=O)C(=NN=C(S)N2CCOCC2)c2ccccc21`, the inhibition came out at 23.4% in experiment [1], 63.9% in experiment [2] and 12.7% in experiment [3].
On to `Oc1ccc2[nH]c(-c3ccc(OC(F)(F)F)cc3)nc2c1CNC1CCCC1`, for which the inhibition came out at 2.65% in experiment [1], 3.35% in experiment [2] and 3.64% in experiment [3].

For the origin of these results see ChEMBL document CHEMBL3433997, “St. Jude Leishmania screening dataset” (2016).
